The source made the active and inactive calls. How the source made its calls: active means hit-call score of the fitted dose curve at least 0.9, where 1 is the maximum; inactive means score below 0.9.

A short description of assay [1]: APR_HepG2_NuclearSize_72hr: Apredica 72-hour HepG2 Assay for Nuclear Size (AID 2282925). Conditions: high-content imaging, actives raise or lower the signal. Put shortly: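 Compounds (0.39–200 uM, final DMSO 0.5%) were applied to HepG2 for 72 hr. Cells were then formaldehyde-fixed, permeabilized and labelled with Hoechst 33342. Nuclear diameter was quantified from six images per well.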

A short description of assay [2]: ATG_CRE_CIS: Attagene CIS-FACTORIAL HepG2 Assay for human cAMP Responsive Element (CRE) binding protein 3 (AID 2282926). Conditions: HepG2 CRE cis-reporter, Attagene multiplexed mRNA; actives raise or lower the signal. Put shortly: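 Capillary electrophoresis of 6-FAM-labelled, HpaI-digested PCR products quantified reporter transcripts. These came from HepG2 transiently transfected with cis-element reporters and exposed to test chemicals for 24 hours, with DMSO defining baseline activity.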

Assay [3] deals with CCAAT/enhancer-binding protein beta (Homo sapiens) (UniProt P17676). Briefly: ATG_C_EBP_CIS: Attagene CIS-FACTORIAL HepG2 Assay for human CCAAT/Enhancer Binding Protein (C/EBP) beta (AID 2282927). Conditions: HepG2 Attagene cis-factorial transcription factor reporter; actives raise or lower the signal. In short, it runs like this: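 Chemical-treated HepG2 cells (24 h) bearing cis-regulated reporter constructs were processed for total RNA, then reverse transcription, PCR amplification, fluorescent primer extension and fragment analysis; gain- and loss-of-signal were fitted against DMSO.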
CCAAT/enhancer-binding protein beta (Homo sapiens), sequence (P17676 whole entry, looked up, the tested form may be a part): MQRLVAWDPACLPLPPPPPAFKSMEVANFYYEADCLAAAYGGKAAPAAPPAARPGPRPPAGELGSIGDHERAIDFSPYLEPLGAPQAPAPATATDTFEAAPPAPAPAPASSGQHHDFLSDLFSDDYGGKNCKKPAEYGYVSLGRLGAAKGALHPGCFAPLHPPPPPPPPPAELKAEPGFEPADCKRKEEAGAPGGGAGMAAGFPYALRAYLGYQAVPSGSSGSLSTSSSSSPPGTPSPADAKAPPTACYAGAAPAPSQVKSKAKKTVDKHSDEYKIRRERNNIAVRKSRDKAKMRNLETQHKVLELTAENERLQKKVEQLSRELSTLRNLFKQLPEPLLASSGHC

Assay [4] is described as follows: ATG_CMV_CIS: Attagene CIS-FACTORIAL HepG2 Assay for human CMV (Internal Marker) (AID 2282928).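 Further: endpoint acts as a background internal control marker rather than a target.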 To be noted: HepG2 CMV promoter reporter, transcription factor profiling; actives raise or lower the signal. Put shortly:
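Readout: fluorescent reporter cDNA fragments separated by capillary electrophoresis after RT-PCR and HpaI cut. Cells: HepG2 carrying transfected cis-promoter reporter constructs, dosed 24 h. Endpoint serves as background internal-marker control, fit bidirectionally versus DMSO.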

Assay [5] in a line: ATG_DR4_LXR_CIS: Attagene CIS-FACTORIAL HepG2 Assay for human Liver X Receptor (LXR), DR4 submotif (AID 2282929). Conditions: HepG2 Attagene DR4 cis-reporter, mRNA transcription; actives raise or lower the signal. In short, it runs like this:
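HepG2, transient MRTU transfection, cis-element (DR4) promoter; 24 h compound exposure; total RNA → oligo(dT) RT → PCR → 6-FAM primer extension → HpaI cut → CE. Gain/loss vs DMSO, bidirectional fit.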

Assay [6] deals with Aryl hydrocarbon receptor (Homo sapiens) (UniProt P35869). The experiment in a line: ATG_Ahr_CIS: Attagene CIS-FACTORIAL HepG2 Assay for human Aryl Hydrocarbon Receptor (Ahr) (AID 2282930). Conditions: HepG2 AhR cis-factorial reporter transcription; actives raise or lower the signal. Put shortly:
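Following 24 h of chemical dosing, transfected HepG2 liver cells with cis-driven reporter units were lysed for RNA; reporter mRNA was quantified via RT-PCR and capillary electrophoresis, and responses fitted bidirectionally from DMSO.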

Assay [7] in a line: ATG_AP_2_CIS: Attagene CIS-FACTORIAL HepG2 Assay for human Activator Protein 2 (AP-2) (AID 2282932). Conditions: HepG2 AP-2 cis-reporter, Attagene transcription factor profiling; actives raise or lower the signal. In short, it runs like this:
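Assay in transfected HepG2 with promoter-regulated reporters, 24 h incubation after dosing. Signal is reporter mRNA fluorescence (RT-PCR, capillary electrophoresis), analysed for both increases and decreases relative to DMSO controls.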

A short description of assay [8]: ATG_BRE_CIS: Attagene CIS-FACTORIAL HepG2 Assay for human Bone Morphogenetic Protein (BMP) Response Element (BRE) (AID 2282933). Conditions: HepG2 BMP response element reporter, Attagene transcription factor profiling; actives raise or lower the signal. In short, it runs like this:
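Endogenous transcription factor activity read in transiently transfected HepG2 cells after 24 h chemical exposure. Bidirectional curve fitting against DMSO; readout is reporter transcript level by RT-PCR with capillary electrophoresis of labelled products.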

The target in assay [9] is Retinoic acid receptor alpha (Homo sapiens) (UniProt P10276). The experiment in a line: ATG_DR5_RAR_CIS: Attagene CIS-FACTORIAL HepG2 Assay for human Retinoic Acid Receptor Alpha (RARE), DR5 submotif (AID 2282934).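 On AC50: reporter responds to endogenous RAR alpha beta and gamma in HepG2 not RARA alone.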 To be noted: HepG2 Attagene cis-factorial RARE DR5 reporter, mRNA; actives raise or lower the signal. Put shortly: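 Transfected HepG2 reporter cells are exposed to chemicals for 24 h. Then RNA is extracted and the DR5 element reporter transcript is measured by RT-PCR and capillary electrophoresis, with bidirectional curve fitting relative to DMSO.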
Retinoic acid receptor alpha (Homo sapiens), sequence (P10276 whole entry, looked up): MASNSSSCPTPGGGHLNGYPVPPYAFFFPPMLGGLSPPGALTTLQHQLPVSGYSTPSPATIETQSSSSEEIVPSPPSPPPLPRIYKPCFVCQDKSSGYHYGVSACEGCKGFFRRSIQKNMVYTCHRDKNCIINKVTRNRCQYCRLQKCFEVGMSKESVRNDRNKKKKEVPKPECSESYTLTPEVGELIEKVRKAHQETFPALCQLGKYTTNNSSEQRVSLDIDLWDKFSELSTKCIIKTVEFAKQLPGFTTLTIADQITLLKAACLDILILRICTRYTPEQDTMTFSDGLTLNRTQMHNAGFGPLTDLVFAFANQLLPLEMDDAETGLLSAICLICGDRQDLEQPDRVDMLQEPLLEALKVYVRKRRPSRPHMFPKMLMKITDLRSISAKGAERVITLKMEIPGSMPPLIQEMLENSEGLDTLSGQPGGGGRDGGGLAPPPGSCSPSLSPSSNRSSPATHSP

The target in assay [10] is Transcription factor E2F1 (Homo sapiens) (UniProt Q01094). Briefly: ATG_E2F_CIS: Attagene CIS-FACTORIAL HepG2 Assay for human E2F Transcription Factor 1 (AID 2282935). Conditions: HepG2 Attagene cis-reporter, E2F reporter RNA transcripts; actives raise or lower the signal. Put shortly:
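In this cis-factorial format, endogenous factor activity drives transfected reporters in HepG2; transcripts collected at 24 h are quantified by fluorescence after RT-PCR and capillary separation.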

Assay [11] in a line: ATG_E_Box_CIS: Attagene CIS-FACTORIAL HepG2 Assay for human Enhancer Box (E-box) (AID 2282936). To be noted: HepG2 E-box cis-reporter transcription, actives raise or lower the signal. Put shortly:
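Measured 24 h post-dosing in HepG2 cells transfected with multiple cis-regulated reporter units, signal being reporter mRNA induction detected by fluorescent RT-PCR with capillary electrophoresis; gain or loss fitted against DMSO.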

Assay [12] can be described thus: ATG_M_61_CIS: Attagene CIS-FACTORIAL HepG2 Assay for M61 Transcription Factor (Internal Marker) (AID 2282937). Conditions: HepG2 Attagene CIS-FACTORIAL M61 internal marker reporter; actives raise or lower the signal. Put shortly:
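Human liver HepG2, transient MRTU transfection (cis promoter elements), 24 h compound. Total RNA → oligo(dT) RT → PCR → FAM label → HpaI → CE. Internal background marker; bidirectional fitting, DMSO = baseline.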

The nature of assay [13]: ATG_EGR_CIS: Attagene CIS-FACTORIAL HepG2 Assay for human Early Growth Response 1 (EGR1) (AID 2282938). To be noted: HepG2 Attagene CIS-FACTORIAL EGR reporter mRNA; actives raise or lower the signal. Put shortly:
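Transient transfection of human HepG2 with multiple cis-regulated reporter units, chemical exposure 24 h, total RNA isolated. Reverse transcription, PCR, fluorescent labelling and capillary electrophoresis quantify reporter transcripts; activity fitted bidirectionally against DMSO.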

The nature of assay [14]: ATG_M_19_CIS: Attagene CIS-FACTORIAL HepG2 Assay for M19 Transcription Factor (Internal Marker) (AID 2282939). To be noted: HepG2 Attagene CIS-FACTORIAL M19 internal marker reporter; actives raise or lower the signal. Put shortly:
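Internal marker readout, fitted in both directions against DMSO, from HepG2 cells carrying transfected cis-element reporter constructs; RT-PCR and capillary electrophoresis of reporter mRNA after 24 h exposure.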

Assay [15] can be described thus: ATG_ERE_CIS: Attagene CIS-FACTORIAL HepG2 Assay for Estrogen Response Element (ERE) (AID 2282940). Conditions: HepG2 ERE cis-reporter, Attagene RNA transcript; actives raise or lower the signal. In short, it runs like this: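 After 24 h compound treatment, RNA from transfected HepG2 cells was reverse-transcribed, reporter cDNA PCR-amplified, FAM-labelled, HpaI-cut and resolved by capillary electrophoresis. ERE-driven cis reporter transcripts reflect endogenous factors; gain or loss scored against DMSO.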

Assay [16] is described as follows: ATG_Ets_CIS: Attagene CIS-FACTORIAL HepG2 Assay for human Erythroblast Transformation Specific (ETS) (AID 2282941). To be noted: HepG2 ETS cis-reporter transcription, actives raise or lower the signal. Put shortly:
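RT-PCR/capillary electrophoresis fluorescence read-out of reporter mRNA; HepG2 transient multi-reporter transfection; 24 h compound exposure; gain or loss of signal fitted bidirectionally relative to DMSO.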

The target of assay [17] is Hepatocyte nuclear factor 3-beta (Homo sapiens) (UniProt Q9Y261). The experiment in a line: ATG_FoxA2_CIS: Attagene CIS-FACTORIAL HepG2 Assay for human Forkhead box A2 (FOXA2) (AID 2282942). To be noted: HepG2 cis-reporter transcription factor activity, 24 h; actives raise or lower the signal. Put shortly:
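Transient MRTU transfection of HepG2 liver cells; 24 h treatment; total RNA → oligo(dT) RT → PCR → FAM primer extension → HpaI cut → CE. Bidirectional fit vs DMSO.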

The nature of assay [18]: ATG_GATA_CIS: Attagene CIS-FACTORIAL HepG2 Assay for human GATA Binding Protein (AID 2282944). To be noted: HepG2 GATA cis-element reporter, Attagene multiplex mRNA; actives raise or lower the signal. Put shortly:
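Reporter transcripts from a GATA cis-regulated unit, among multiplexed reporters in transfected HepG2 cells, were measured by RT-PCR with capillary electrophoresis after 24 h dosing. Induction or loss scored relative to DMSO.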

Assay [19] can be described thus: ATG_AP_1_CIS: Attagene CIS-FACTORIAL HepG2 Assay for human Activator Protein 1 (AP-1) (AID 2282931). To be noted: HepG2 Attagene cis-factorial AP-1 reporter mRNA; actives raise or lower the signal. In short, it runs like this:
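Transient MRTU transfection of HepG2 → 24 h chemical treatment → RNA isolation, RT-PCR, 6-FAM labelling, HpaI digest → capillary electrophoresis. Fit: bidirectional, DMSO negative control.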

A short description of assay [20]: ATG_FoxO_CIS: Attagene CIS-FACTORIAL HepG2 Assay for human Forkhead box O (FoxO) (AID 2282943). To be noted: HepG2 Attagene cis-reporter, FoxO element, mRNA; actives raise or lower the signal. Put shortly: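 24 h chemical exposure, HepG2 with transient cis-MRTU transfection. RNA extraction, oligo(dT) RT, reporter-specific PCR, primer-extension labelling, HpaI digestion, CE fragment analysis; bidirectional fit, DMSO baseline.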

Aryl hydrocarbon receptor (Homo sapiens), sequence (P35869 whole entry, looked up): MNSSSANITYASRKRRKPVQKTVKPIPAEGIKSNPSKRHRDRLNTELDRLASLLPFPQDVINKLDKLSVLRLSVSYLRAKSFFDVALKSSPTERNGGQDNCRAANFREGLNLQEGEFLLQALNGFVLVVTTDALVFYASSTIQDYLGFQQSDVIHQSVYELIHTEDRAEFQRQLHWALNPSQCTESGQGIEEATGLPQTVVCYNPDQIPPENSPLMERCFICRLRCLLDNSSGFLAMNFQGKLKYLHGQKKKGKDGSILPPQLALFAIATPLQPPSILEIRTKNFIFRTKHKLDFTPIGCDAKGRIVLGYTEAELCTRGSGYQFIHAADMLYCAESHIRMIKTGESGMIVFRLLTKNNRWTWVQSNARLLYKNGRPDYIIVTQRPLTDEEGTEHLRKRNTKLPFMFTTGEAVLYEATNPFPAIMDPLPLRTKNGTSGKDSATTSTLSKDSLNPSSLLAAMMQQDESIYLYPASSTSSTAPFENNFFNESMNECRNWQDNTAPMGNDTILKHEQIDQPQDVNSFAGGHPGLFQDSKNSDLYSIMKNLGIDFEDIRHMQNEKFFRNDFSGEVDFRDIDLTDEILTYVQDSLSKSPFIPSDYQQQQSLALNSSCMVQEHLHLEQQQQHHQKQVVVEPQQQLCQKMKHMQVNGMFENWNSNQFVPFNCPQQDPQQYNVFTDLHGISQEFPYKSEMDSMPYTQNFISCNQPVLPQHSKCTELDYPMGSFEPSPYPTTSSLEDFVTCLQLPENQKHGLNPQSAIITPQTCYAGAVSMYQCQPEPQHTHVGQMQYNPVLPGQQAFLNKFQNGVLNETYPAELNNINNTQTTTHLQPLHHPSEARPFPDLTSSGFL
Hepatocyte nuclear factor 3-beta (Homo sapiens), sequence (Q9Y261 whole entry, looked up): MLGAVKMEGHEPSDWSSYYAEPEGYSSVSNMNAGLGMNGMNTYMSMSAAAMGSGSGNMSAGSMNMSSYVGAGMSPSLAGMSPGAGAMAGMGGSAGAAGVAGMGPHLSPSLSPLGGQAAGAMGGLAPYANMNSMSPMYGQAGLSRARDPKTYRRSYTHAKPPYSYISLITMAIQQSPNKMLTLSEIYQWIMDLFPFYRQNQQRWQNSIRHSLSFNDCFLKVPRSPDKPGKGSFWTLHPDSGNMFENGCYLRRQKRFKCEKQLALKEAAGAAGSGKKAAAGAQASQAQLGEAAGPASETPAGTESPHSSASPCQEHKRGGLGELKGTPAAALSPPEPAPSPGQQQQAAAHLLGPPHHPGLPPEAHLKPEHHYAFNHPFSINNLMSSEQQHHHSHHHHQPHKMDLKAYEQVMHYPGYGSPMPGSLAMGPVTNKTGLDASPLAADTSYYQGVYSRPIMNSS
Transcription factor E2F1 (Homo sapiens), sequence (Q01094 whole entry, looked up): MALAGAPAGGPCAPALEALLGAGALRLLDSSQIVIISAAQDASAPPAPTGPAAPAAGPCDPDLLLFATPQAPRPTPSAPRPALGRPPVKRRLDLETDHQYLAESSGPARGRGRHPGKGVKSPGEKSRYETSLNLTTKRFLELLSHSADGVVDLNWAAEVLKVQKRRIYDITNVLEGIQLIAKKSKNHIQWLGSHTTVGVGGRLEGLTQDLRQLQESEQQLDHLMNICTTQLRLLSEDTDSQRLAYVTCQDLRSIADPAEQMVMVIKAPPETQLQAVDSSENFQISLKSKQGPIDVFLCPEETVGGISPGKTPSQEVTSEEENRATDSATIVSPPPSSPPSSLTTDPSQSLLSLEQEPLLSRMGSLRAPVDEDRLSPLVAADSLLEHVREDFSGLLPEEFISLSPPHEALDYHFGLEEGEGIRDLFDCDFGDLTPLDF

`COc1nc(NC(C)C)nc(NC(C)C)n1`: the compound was called inactive in [1], in [2], in assay [3], in [4], in [5] and in assay [6]. The result in [7], in assay [8], in assay [9], in assay [10], in assay [11] and in assay [12] was inactive. Moreover, the call in assay [13], in assay [14], in assay [15], in assay [16], in assay [17] and in [18] was inactive.
With `CCNc1nc(Cl)nc(NC(C)C)n1`, the outcome in assay [1], in [2], in assay [3], in assay [4], in assay [5] and in [6] was inactive. In addition, the compound was called inactive in assay [7], in assay [8], in [10], in [11], in [12] and in assay [13]. Moreover, the call in assay [14], in assay [15], in assay [16], in assay [17] and in [18] was inactive.
Consider `CC(C)C1(C)N=C(c2nc3ccccc3cc2C(=O)O)NC1=O` (stereo not drawn), for which the outcome in [1], in assay [2], in assay [3], in [4], in assay [5] and in assay [6] was inactive. In addition, the compound was called inactive in assay [19], in assay [7], in assay [8], in [9], in [10] and in assay [11]. For the same compound, the compound was classed as inactive in assay [12], in assay [13], in [14], in assay [15], in assay [16] and in assay [17]. The compound was classed as inactive in [18].
The term AC50 denotes the midpoint of the concentration-response curve, whichever way the signal moves. Turning to `C=CCC1=C(C)[C@@H](OC(=O)[C@@H]2[C@@H](C=C(C)C)C2(C)C)CC1=O`, the compound was called inactive in [1], in [3], in assay [4], in assay [5], in assay [6] and in assay [7]. The compound was classed as inactive in [8], in assay [10], in assay [11], in assay [12], in assay [13] and in assay [14]. The result in assay [15], in assay [16], in [17], in [20] and in [18] was inactive. In addition, the results for the AC50 in assay [2] and in assay [9] were 7.32 µM (active) and 2.87 µM (active), respectively.

The values above are taken from PubChem BioAssay (EPA / NIEHS).
